HepG2 viability = qHTS for Inhibitors of TGF-b: Cytotox Counterscreen. HepG2 CAGA-GFP viability, ATP luminescence, 18 h. Potency, µM (top dose mostly 46.1 µM), inactives show at the highest dose activity change, negative = cytotoxicity, actives largely listed as cytotoxic. 0.76% of 410,000 active. AID 588856, 2011; note: potency is the fitted concentration of half-maximal effect
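HepG2 CAGA-GFP cells (1000/well, DMEM with 1% FBS) received compound, then TGF-beta at 500 pg/mL final, and were incubated 18 hours at 37 degrees C. Viability was read by CellTiter-Glo luminescence. Media-only wells were set as complete cell-killing and DMSO as no toxicity.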
TGFb SMAD3 inh = qHTS for Inhibitors of TGF-b; HepG2 CAGA-GFP TGF-b/SMAD3 reporter, GFP fluorescence, 18 h; TGF-beta stimulated, 500 pg/mL final; AID 588855, 2011; Potency, µM (top dose mostly 46.1 µM), inactives show top-dose activity, negative = inhibition, hits mostly inhibitors; 1.2% of 410,000 active; note: potency is the fitted concentration of half-maximal effect; % is set by controls: 0 for no effect and ±100 for the full control effect; nearly all actives have a fitted effect of over 65% in size
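Using HEPG2 CAGA-GFP reporter cells at 1000 cells/well, we pinned test compounds, stimulated with recombinant TGF-beta (500 pg/mL final) and measured total well GFP after 18 h.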
DT40 TDP1 no CPT = qHTS for Inhibitors of human tyrosyl-DNA phosphodiesterase 1 (TDP1): qHTS in cells in absence of CPT. DT40 Tdp1-/- hTDP1 cells, no CPT, ATP luminescence, 48 h. Potency, µM (top dose mostly 46.2 µM), for inactives: at the top dose activity change, negative = growth inhibition, usual class: inhibitors. 15% of 420,000 active. AID 686978, 2013; note: potency is the fitted concentration of half-maximal effect; % is set by controls: 0 for no effect and ±100 for the full control effect; nearly all actives have a fitted effect of over 55% in size
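Compound effects on proliferation are scored in DT40 Tdp1-/-;hTDP1 cells in the absence of CPT. ATP levels (CellTiter-Glo luminescence) are recorded after a ≥48 hr, 37 °C incubation.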
IL1B secr inh = qHTS for Inhibitors of Inflammasome Signaling: IL-1-beta AlphaLISA Primary Screen; THP-1 LPS/ATP IL-1B secretion, AlphaLISA, 16 h; active compounds read low; activity change, % at 57.5 µM; 4.7% of 360,000 active; AID 743279, 2014; in the data active = activity change below about -50%; inconclusive = mostly about -30% to -49%; note: % is set by controls: 0 for no effect and ±100 for the full control effect
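THP-1 cells pretreated 1 hr with compounds (up to 57.5 uM final), then stimulated with LPS (250 ng/mL final) plus ATP (1.25 mM final); secreted IL-1B measured by AlphaLISA after 16 hr, decreased signal indicating inhibition.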
S-ASM inh = Inhibitors of Secretory Acid Sphingomyelinase (S-ASM): qHTS. placental ASM, HMU-PC fluorogenic substrate, 60 min. Sphingomyelin phosphodiesterase (Homo sapiens), P17405. Potency, µM (top dose mostly 57.5 µM), without a hit: top-dose activity change, negative = inhibition, usual class: inhibitors. 0.006% of 340,000 active; note: potency is the fitted concentration of half-maximal effect
Target sequence (P17405 47-631 limits assumed): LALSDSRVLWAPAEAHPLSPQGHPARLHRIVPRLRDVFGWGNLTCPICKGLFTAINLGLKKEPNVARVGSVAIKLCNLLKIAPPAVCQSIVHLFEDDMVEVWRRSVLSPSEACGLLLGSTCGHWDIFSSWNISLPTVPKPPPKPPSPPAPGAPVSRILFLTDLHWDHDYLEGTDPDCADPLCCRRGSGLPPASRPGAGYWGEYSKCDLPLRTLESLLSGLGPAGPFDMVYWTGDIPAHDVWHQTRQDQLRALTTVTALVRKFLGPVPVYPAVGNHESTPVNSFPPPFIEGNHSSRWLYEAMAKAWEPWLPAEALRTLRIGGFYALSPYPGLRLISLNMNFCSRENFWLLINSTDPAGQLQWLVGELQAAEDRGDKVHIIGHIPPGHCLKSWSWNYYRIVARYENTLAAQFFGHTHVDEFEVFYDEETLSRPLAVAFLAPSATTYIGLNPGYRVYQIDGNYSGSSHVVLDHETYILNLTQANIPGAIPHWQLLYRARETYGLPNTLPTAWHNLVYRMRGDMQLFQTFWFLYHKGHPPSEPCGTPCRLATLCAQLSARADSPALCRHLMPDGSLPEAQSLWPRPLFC
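Fluorogenic HMU-PC substrate (9 uM final) is turned over by placental ASM in 60 min at 37 C after a 10 min compound preincubation. Reaction ended by alkaline stop (pH 10), with fluorescence read at 386/447 nm.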
TDP1 cell CPT = qHTS for Inhibitors of human tyrosyl-DNA phosphodiesterase 1 (TDP1): qHTS in cells in presence of CPT. chicken DT40 Tdp1-/-;hTDP1 cells + 20 nM CPT, ATP luminescence, 48 h. Potency, µM (doses to about 46.2 µM), without a hit: at the highest dose activity change, negative = growth inhibition, actives largely listed as inhibitors. 12% of 420,000 active. AID 686979, 2013; note: potency is the fitted concentration of half-maximal effect; % is set by controls: 0 for no effect and ±100 for the full control effect; nearly all actives have a fitted effect of over 55% in size
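Cell growth measured by CellTiter-Glo luminescence after a minimum 48 h, 37 C compound exposure with 20 nM CPT in Tdp1-knockout DT40 cells stably expressing hTDP1, seeded 400/well; qHTS titration format.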
Numbers without * were called inactive; ? = inconclusive; . = not tested or not shown. Compounds with a hit are over-represented: about 19% of the library has one in this group of screens. Unless noted, calls come from the whole dose curve; as a rule, active = well fitted curve in the direction sought with a large enough effect; inconclusive = small, poorly fitted or top-dose-only effect, or another doubt; inactive = no such curve, though single readings can be large; an effect the other way counts as inactive or inconclusive.

SMILES	HepG2 viability	TGFb SMAD3 inh	DT40 TDP1 no CPT	IL1B secr inh	S-ASM inh	TDP1 cell CPT
Cn1nc(C(=O)N2CCN(c3cccc(Cl)c3)CC2)c2c1-c1ccccc1S(=O)(=O)C2	-3%	12%	?	-22	-5%	18µM*
CSc1ccccc1OCc1cc(C(=O)NCCc2nc(C)cc(C)n2)no1	-17%	-16%	?	-2	0%	?
O=C(CSc1nc2ccccc2c(=O)n1CC1CCCCC1)N1CCOCC1	-6%	?	?	-24	1%	?
COC(=O)c1ccc(CSc2nc3c(cnn3-c3ccc(C)c(C)c3)c(=O)[nH]2)o1	-12%	2%	26µM*	69	3%	?
CC(=O)c1cccc(NC(=O)c2sc(-n3nc(C)c(Cc4ccccc4)c3C)nc2C)c1	-13%	-61%	?	.	.	?
Cc1ccc(S(=O)(=O)CCC(=O)Nc2nc(-c3cccnc3)cs2)cc1	-14%	-21%	?	-10	-2%	15µM*
CCCCCCCCN1C(=O)[C@H](CC(=O)NCc2cccc(C(F)(F)F)c2)C[C@@]2(C(=O)OC)CC(C)(C)CC=C12	.	.	10µM*	-22	.	12µM*
COc1ccc(CCc2nc3ccccc3n2C(CCc2ccccc2)c2nc3ccccc3[nH]2)cc1 (stereo unspecified)	.	.	?	-16	.	?
CCCCn1cnc2c([nH]c3ccccc32)c1=O	-4%	1%	-19%	-11	1%	1%
COc1ccccc1CNC(=O)C(=O)NCC(c1cccs1)S(=O)(=O)c1ccccc1 (stereo unspecified)	-32%	-4%	16µM*	.	.	?
CC(=O)Nc1cccc(OCc2ccc(S(=O)(=O)Cc3ccccc3)cc2)c1	-1%	-23%	21µM*	16	4%	?
O=C(O)CCCCCCCCc1cn(Cc2ccc(C(=O)c3ccccc3)cc2)nn1	-24%	7.9µM*	4.1µM*	74	-2%	3.7µM*
CCC(=O)NC(=S)Nc1cccc(Cl)c1N1CCCCC1	-61%	14µM*	11µM*	52	-6%	11µM*
CCCCCCn1c(O)c(/C=C2\C=NN=C2c2ccccc2)sc1=S	-37%	?	23µM*	-87*	-28%	?
N#C/C(=N/Nc1ccc(OC(F)(F)F)cc1)C(N)=S	-162%	?	1.6µM*	-64*	-10%	2.3µM*
CN1/C(=C\C=C(C#N)C#N)C(C)(C)c2ccccc21	3%	0%	-16%	19	-12%	-7%
COCCN(C(=O)c1ccco1)c1nc(-c2ccccc2)cs1	-45%	8%	?	20	4%	-1%
COc1ccc(Cl)cc1-n1nnc(-c2nc(-c3ccccc3)no2)c1C	6%	-1%	-1%	.	.	-19%
CCSc1nnc(NC(=O)NC(CC)(C(F)(F)F)C(F)(F)F)s1	-86%	13µM*	15µM*	?	-1%	?
O=C(COC(=O)c1cc[n+]([O-])cc1)Nc1ccc(Cl)cc1Cl	9%	6%	-10%	11	2%	-12%
O=C(Nc1cccc(NC(=O)c2cc([N+](=O)[O-])ccc2Cl)n1)c1cc([N+](=O)[O-])ccc1Cl	-53%	?	9.2µM*	-100*	-1%	7.3µM*
